Assay results: PubChem BioAssay (NCI)
About 83,000 compounds went through this panel and 20% of them were active in at least one assay; those are over-represented in the sample as a whole.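 Cell lines were cultured in 96-well plates, exposed to a single compound concentration, and assessed for percent growth 48 hours later.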 The source made the active and inactive calls. The calls were made as follows: active = growth percent below 10; inactive = the rest.

Key:
Assay in all cases: NCI-60 one-dose screen, 48 h (100 = growth as untreated, 0 = no growth, -100 = all killed)
Conditions in all cases: 10 µM unless noted
[1] = system: T-47D breast
[2] = system: BT-549 breast
[3] = system: MDA-MB-435 melanoma
[4] = system: SW-620 colon
[5] = system: MCF7 breast
[6] = system: HCT-116 colon
[7] = system: HCC-2998 colon
[8] = system: KM12 colon

Measured: growth

C=CCn1c(C)nc2cc(Nc3nc(Cl)nc4ccccc34)ccc21
inactive: [1] 81.5% | [2] 94.8% | [3] 93.3% | [4] 102% | [5] 94.6% | [6] 91.5% | [7] 101% | [8] 95.2%

COc1cc(/C=C/C(=O)c2c(C)nc3ccccc3c2/C=C/c2ccc(C)cc2)cc(OC)c1OC
inactive: [1] 19% | [2] 35.6% | [3] 11.1% | [5] 17.1% | [8] 13.2%
active: [4] 3.22% | [6] -70.3% | [7] -21.3%

CN(C)c1ccc(-c2cc(-c3ccc(Nc4nc(Nc5ccc(Cl)cc5)nc(Nc5ccc(Cl)cc5)n4)cc3)no2)cc1
active: [1] -4.43% | [3] 9.44% | [7] -5.58%
inactive: [2] 58.2% | [4] 53.6% | [5] 13.4% | [6] 31.3% | [8] 28.5%

CC1O[C@@H](OC2[C@H](OC(=O)/C=C/c3ccc(O)c(O)c3)C(COC3O[C@H](C)C(O)C(O)[C@@H]3O)O[C@@H](OCCc3ccc(O)c(O)c3)[C@H]2O)[C@@H](O)C(O)[C@H]1O (some centres not stated)
inactive: [1] 83.1% | [2] 98.8% | [3] 103% | [4] 108% | [5] 98.2% | [6] 103% | [7] 99.4% | [8] 99.3%

Cn1c(I)c(C#C[Si](C)(C)C)c(=O)n(C(=O)c2ccccc2)c1=O
active: [4] -83.4% | [5] -18.9% | [6] -61.6% | [7] 0.121%
inactive: [1] 17.8% | [2] 42.8% | [3] 53.9% | [8] 57.3%

CC/C=C\C[C@H](O)C/C=C1/C(=O)C=C[C@@H]1C/C=C\CCCC(=O)OC
active: [1] -0.483% | [2] -20.6% | [3] 4.45% | [4] -44.4% | [5] 4.43% | [6] -56.5% | [7] -78.4% | [8] -54.3%

CN(C)CC1C(=O)O[C@H]2[C@H]1CC/C(COC(=O)c1cc3ccccc3[nH]1)=C\CC[C@@]1(C)O[C@@H]21 (some centres not stated)
active: [1] -76.6% | [2] -52% | [3] -38.2% | [4] -19.3% | [5] -41.8% | [6] -83.3% | [7] -82% | [8] 6.93%

COc1ccc2[nH]c(O)c(C(=Nc3ccc(N(C)C(=O)CN4CCN(C)CC4)cc3)c3ccccc3)c2c1
inactive: [1] 53.4% | [2] 35.8% | [3] 42.3% | [4] 16.8% | [5] 29% | [6] 11.1% | [7] 34.3% | [8] 18.2%

Clc1cccc(Cl)c1/C=C/c1cc(/C=C/c2c(Cl)cccc2Cl)[nH]n1
active: [3] -50%
inactive: [1] 57% | [2] 30.7% | [4] 18.2% | [5] 20.9% | [6] 15.5% | [7] 35.1% | [8] 24.9%

NC(=S)Nc1cccc(O)c1
inactive: [1] 106% | [2] 78.8% | [3] 98.6% | [4] 99.8% | [5] 98.8% | [6] 91.6% | [7] 96.7% | [8] 106%

COc1cc(C(=O)/C=C/c2c(-c3ccc(F)cc3)nc3sc(C)cn23)cc(OC)c1OC
active: [1] 9.38% | [3] 3.64%
inactive: [2] 15% | [4] 30.6% | [5] 29.5% | [6] 20.1% | [7] 68.2% | [8] 10.4%

Cc1nc2ccccc2n1CC1NC(=O)NC1=O (configuration not stated)
inactive: [1] 103% | [2] 107% | [3] 99.8% | [4] 97.6% | [5] 96.2% | [6] 106% | [7] 115% | [8] 102%

O=C(CCCCCCN1CC(=O)N2[C@@H](c3ccccc3Cl)c3[nH]c4ccccc4c3C[C@H]2C1=O)NO
inactive: [1] 28.3% | [2] 76.8% | [3] 59.3% | [4] 49.1% | [5] 44% | [6] 34.2% | [7] 69.6% | [8] 74.8%

Cc1nc2ccccc2c(/C=C/c2ccc(Cl)cc2)c1C(=O)/C=C/c1ccc(F)cc1
inactive: [1] 17.7% | [2] 13.9% | [5] 17.6% | [8] 21.2%
active: [3] -21.3% | [4] -19.6% | [6] -70.5% | [7] -67.3%

N/C(=N\c1nc2ccccc2s1)NC(=O)Nc1cccc(Cl)c1
inactive: [1] 42.6% | [2] 42.8% | [4] 31.9% | [5] 21.2% | [6] 16% | [7] 73% | [8] 22.9%
active: [3] 1.08%

Cn1cc2c(c1)-c1nc(Nc3ccccc3)ncc1CC2
inactive: [1] 40.7% | [2] 32.1% | [3] 70.3% | [4] 52.1% | [5] 25.2% | [6] 35.4% | [7] 50.7% | [8] 11.9%

C=C1C(=O)O[C@H]2[C@H]1CC/C(COC(=O)C(=O)c1c[nH]c3ccc(OC)cc13)=C\CC[C@@]1(C)O[C@@H]21
active: [1] -54.5% | [2] -63.7% | [3] -85.3% | [4] -61.4% | [5] -30.1% | [6] -97.3% | [7] -81.9% | [8] -71.2%

CC/C=C\C[C@H](O)C/C=C1/C(=O)C=C[C@@H]1C/C=C\CCCCO
inactive: [1] 21.6% | [5] 13.3%
active: [2] -8.67% | [3] -5.88% | [4] -12.4% | [6] -64.6% | [7] 6.24% | [8] -16.1%

COc1ccc2nc(NNC(=O)c3cnccn3)c3cccn3c2c1
active: [1] 0.223% | [4] 0.919% | [5] -31.6% | [6] -26.5% | [8] 4.7%
inactive: [2] 12.7% | [3] 13.5% | [7] 37.4%

Cn1cc(-c2csc(-c3cccc(F)c3)n2)c2cccnc21
active: [1] -47.9% [100 µM] | [2] -36.9% [100 µM] | [3] -53.6% [100 µM] | [4] -49.8% [100 µM] | [5] -62% [100 µM] | [6] -79.7% [100 µM] | [7] -84.6% [100 µM] | [8] -70% [100 µM]

COc1ccc(OC)c(-c2c(C#N)c(-c3ccc(Cl)cc3)nc3c2c(-c2ccccc2)nn3-c2ccccc2)c1
inactive: [1] 90.3% | [2] 101% | [3] 103% | [4] 98.6% | [5] 90.7% | [6] 93.8% | [7] 108% | [8] 99.2%

O=c1[nH][n+](-c2ccc(Cl)cc2)no1
inactive: [1] 26.9% | [2] 91.8% | [3] 30.8% | [4] 40.8% | [5] 58.4% | [6] 84.5% | [7] 32.4% | [8] 31.3%

O=[N+]([O-])c1ccc(Sc2cccc[n+]2[O-])c2nonc12
inactive: [1] 54.9% | [2] 109% | [3] 97.9% | [4] 23.5% | [5] 25.5% | [7] 98.4% | [8] 68.6%
active: [6] 2.05%

Cc1cc(=O)oc2c1ccc1oc(C#N)c(C)c12
inactive: [1] 88.6% | [2] 94% | [3] 95.5% | [4] 95.7% | [5] 102% | [6] 89.9% | [7] 106% | [8] 104%

CN(C)c1ccc(/C=C/C(=O)c2cccc(Nc3nc(Nc4ccccc4)nc(Nc4ccccc4)n3)c2)cc1
inactive: [1] 81.4% | [2] 99.3% | [3] 101% | [4] 103% | [5] 75.1% | [6] 83.2% | [7] 64.5% | [8] 99.8%

NC(=N\N=C/c1ccccc1[N+](=O)[O-])/C(N)=N\N=C/c1ccccc1[N+](=O)[O-]
inactive: [1] 104% | [2] 116% | [3] 101% | [4] 105% | [5] 105% | [6] 108% | [7] 108% | [8] 104%

N#Cc1c(-c2ccccc2)cc(-c2ccc(Nc3nc(Nc4ccc(F)cc4)nc(Nc4ccc(F)cc4)n3)cc2)nc1N
inactive: [1] 77% | [2] 101% | [3] 105% | [4] 93.9% | [5] 84.3% | [6] 70.7% | [7] 51.8% | [8] 95.3%

Cc1occc1-c1n[nH]c(=S)n1N1C(=O)CSC1=S
inactive: [1] 104% | [2] 108% | [3] 99.5% | [4] 94.8% | [5] 94.4% | [6] 105% | [7] 112% | [8] 99%

O=S(=O)(Nc1cccc(Cl)c1)c1ccc(-c2cnc(C3CC3)o2)cc1
inactive: [1] 25% | [2] 26.6% | [4] 11.3% | [5] 14.2% | [6] 15.3% | [7] 46.3% | [8] 20.8%
active: [3] -21.5%
